According to ChEMBL document CHEMBL1961873, “Compounds: GSK PKIS; Assays: Nanosyn kinase panel” (2012):

How the values were obtained:
[1] = target: CDK3/Cyclin E (Homo sapiens) (UniProt P24864+Q00526); details: at 1 µM;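 note: each figure is a mean percent inhibition of the CDK3/cyclin E complex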
[2] = target: Cyclin-dependent kinase 4 (Homo sapiens) (UniProt P11802); details: at 0.1 µM
[3] = target: Cyclin-dependent kinase 4 (Homo sapiens) (UniProt P11802); details: at 1 µM
[4] = target: Cyclin-dependent kinase 5 (Homo sapiens) (UniProt Q00535); details: at 0.1 µM
Cyclin-dependent kinase 5 (Homo sapiens), sequence (Q00535 whole entry, looked up): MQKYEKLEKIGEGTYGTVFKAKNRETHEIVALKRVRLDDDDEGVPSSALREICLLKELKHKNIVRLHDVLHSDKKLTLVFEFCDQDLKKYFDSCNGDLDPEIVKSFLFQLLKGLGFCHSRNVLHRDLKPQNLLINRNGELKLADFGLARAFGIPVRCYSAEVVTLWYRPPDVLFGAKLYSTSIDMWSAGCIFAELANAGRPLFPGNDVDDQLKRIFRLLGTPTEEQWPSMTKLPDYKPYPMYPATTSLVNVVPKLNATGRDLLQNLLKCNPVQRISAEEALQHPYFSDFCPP

[5] = target: Cyclin-dependent kinase 5 (Homo sapiens) (UniProt Q00535); details: at 1 µM
[6] = target: Cyclin-dependent kinase 6 (Homo sapiens) (UniProt Q00534); details: at 0.1 µM
Cyclin-dependent kinase 6 (Homo sapiens), sequence (Q00534 whole entry): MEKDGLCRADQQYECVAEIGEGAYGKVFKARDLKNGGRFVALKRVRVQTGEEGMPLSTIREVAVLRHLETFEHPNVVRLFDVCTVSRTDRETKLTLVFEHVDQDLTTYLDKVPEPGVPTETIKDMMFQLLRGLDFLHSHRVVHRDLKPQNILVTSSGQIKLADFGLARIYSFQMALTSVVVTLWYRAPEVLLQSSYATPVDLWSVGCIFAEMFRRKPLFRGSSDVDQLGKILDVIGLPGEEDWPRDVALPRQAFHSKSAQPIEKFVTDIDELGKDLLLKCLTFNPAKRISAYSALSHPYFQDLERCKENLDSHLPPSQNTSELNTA

[7] = target: Cyclin-dependent kinase 6 (Homo sapiens) (UniProt Q00534); details: at 1 µM
[8] = target: Dual specificity protein kinase CLK2 (Homo sapiens) (UniProt P49760); details: at 0.1 µM
Dual specificity protein kinase CLK2 (Homo sapiens), sequence (P49760 whole entry, looked up): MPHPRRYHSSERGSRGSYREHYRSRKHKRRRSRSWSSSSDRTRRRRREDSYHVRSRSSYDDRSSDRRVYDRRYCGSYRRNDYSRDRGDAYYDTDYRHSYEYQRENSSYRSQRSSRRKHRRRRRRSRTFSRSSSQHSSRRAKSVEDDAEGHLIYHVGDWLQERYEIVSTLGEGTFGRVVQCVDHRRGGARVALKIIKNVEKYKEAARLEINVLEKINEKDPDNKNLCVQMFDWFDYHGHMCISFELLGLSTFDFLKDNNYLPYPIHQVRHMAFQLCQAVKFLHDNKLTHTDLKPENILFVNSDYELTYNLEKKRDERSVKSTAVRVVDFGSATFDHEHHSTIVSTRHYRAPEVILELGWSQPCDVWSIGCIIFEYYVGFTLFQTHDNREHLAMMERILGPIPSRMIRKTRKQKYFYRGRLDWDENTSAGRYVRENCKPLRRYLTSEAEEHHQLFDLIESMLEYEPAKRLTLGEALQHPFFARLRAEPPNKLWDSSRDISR

[9] = target: Dual specificity protein kinase CLK2 (Homo sapiens) (UniProt P49760); details: at 1 µM
[10] = target: Dual specificity protein kinase CLK3 (Homo sapiens) (UniProt P49761); details: at 0.1 µM
Dual specificity protein kinase CLK3 (Homo sapiens), sequence (P49761 whole entry, looked up): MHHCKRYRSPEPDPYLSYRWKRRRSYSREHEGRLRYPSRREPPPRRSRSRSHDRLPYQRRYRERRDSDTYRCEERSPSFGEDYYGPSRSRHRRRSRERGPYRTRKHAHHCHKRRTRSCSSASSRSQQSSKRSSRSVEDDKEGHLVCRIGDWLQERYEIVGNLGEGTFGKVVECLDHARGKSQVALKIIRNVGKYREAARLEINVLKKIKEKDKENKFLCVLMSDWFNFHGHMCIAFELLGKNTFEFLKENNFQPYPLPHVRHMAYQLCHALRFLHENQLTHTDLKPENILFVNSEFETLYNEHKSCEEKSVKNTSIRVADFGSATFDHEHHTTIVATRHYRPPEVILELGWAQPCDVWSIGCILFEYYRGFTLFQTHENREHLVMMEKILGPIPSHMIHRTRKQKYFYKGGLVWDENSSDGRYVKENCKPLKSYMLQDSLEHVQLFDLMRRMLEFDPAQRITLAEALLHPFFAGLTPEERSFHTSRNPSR

[11] = target: Dual specificity protein kinase CLK3 (Homo sapiens) (UniProt P49761); details: at 1 µM
[12] = target: Dual specificity tyrosine-phosphorylation-regulated kinase 1A (Homo sapiens) (UniProt Q13627); details: at 0.1 µM
[13] = target: Dual specificity tyrosine-phosphorylation-regulated kinase 1A (Homo sapiens) (UniProt Q13627); details: at 1 µM
[14] = target: Dual specificity tyrosine-phosphorylation-regulated kinase 1B (Homo sapiens) (UniProt Q9Y463); details: at 0.1 µM
Dual specificity tyrosine-phosphorylation-regulated kinase 1B (Homo sapiens), sequence (Q9Y463 whole entry, looked up): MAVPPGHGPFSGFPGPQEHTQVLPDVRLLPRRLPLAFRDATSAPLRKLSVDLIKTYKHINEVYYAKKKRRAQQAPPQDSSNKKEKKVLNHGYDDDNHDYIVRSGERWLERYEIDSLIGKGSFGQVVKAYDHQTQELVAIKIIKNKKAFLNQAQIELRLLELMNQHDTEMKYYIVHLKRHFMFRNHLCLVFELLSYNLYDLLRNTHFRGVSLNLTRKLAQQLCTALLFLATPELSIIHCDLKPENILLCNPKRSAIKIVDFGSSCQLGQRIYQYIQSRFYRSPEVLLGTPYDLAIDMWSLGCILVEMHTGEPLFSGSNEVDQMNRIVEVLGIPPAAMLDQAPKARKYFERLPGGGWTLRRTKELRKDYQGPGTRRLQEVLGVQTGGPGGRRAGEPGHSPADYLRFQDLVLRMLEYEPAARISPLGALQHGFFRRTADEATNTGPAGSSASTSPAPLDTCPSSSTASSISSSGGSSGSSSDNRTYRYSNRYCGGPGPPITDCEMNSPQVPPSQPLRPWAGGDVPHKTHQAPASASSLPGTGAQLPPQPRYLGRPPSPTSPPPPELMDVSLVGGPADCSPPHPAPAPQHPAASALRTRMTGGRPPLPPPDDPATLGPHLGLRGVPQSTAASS

[15] = target: Dual specificity tyrosine-phosphorylation-regulated kinase 1B (Homo sapiens) (UniProt Q9Y463); details: at 1 µM
[16] = target: T1, Dual specificity tyrosine-phosphorylation-regulated kinase 2 (Homo sapiens) (UniProt Q92630); details: at 0.1 µM
T1 sequence (whole entry): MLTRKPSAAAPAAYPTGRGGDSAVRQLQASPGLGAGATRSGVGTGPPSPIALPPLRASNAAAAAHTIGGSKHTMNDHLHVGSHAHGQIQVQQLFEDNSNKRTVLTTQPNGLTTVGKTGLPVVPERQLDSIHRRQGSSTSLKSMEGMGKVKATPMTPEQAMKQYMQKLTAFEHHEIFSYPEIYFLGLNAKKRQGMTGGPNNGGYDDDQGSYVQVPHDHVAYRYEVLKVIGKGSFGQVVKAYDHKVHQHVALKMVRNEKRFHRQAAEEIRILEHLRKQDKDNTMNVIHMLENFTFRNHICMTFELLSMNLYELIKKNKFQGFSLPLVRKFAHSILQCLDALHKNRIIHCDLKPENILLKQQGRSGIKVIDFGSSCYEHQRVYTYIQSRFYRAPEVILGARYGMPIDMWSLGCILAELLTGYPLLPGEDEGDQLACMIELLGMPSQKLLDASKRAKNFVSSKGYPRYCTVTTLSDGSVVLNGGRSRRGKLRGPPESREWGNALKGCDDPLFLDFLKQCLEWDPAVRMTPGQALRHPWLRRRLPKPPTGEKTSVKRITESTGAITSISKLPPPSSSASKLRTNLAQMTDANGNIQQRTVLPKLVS

[17] = target: T1, Dual specificity tyrosine-phosphorylation-regulated kinase 2 (Homo sapiens); details: at 1 µM
[18] = target: Glycogen synthase kinase-3 alpha (Homo sapiens) (UniProt P49840); details: at 0.1 µM
Glycogen synthase kinase-3 alpha (Homo sapiens), sequence (P49840 2-483 limits assumed): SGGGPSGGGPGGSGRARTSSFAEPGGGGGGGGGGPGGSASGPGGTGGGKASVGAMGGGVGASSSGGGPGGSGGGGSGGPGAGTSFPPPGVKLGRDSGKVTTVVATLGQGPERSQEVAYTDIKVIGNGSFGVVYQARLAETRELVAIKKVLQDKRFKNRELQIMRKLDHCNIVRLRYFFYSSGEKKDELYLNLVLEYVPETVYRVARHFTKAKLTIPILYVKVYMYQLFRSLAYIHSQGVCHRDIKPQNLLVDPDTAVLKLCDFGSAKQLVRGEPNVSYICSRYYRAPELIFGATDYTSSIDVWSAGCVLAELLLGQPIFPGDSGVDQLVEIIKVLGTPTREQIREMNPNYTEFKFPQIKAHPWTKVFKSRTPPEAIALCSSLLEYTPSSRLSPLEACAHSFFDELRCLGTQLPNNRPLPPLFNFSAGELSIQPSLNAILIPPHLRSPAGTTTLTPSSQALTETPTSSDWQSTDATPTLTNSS

[19] = target: Glycogen synthase kinase-3 alpha (Homo sapiens) (UniProt P49840); details: at 1 µM
[20] = target: Glycogen synthase kinase-3 beta (Homo sapiens) (UniProt P49841); details: at 0.1 µM;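 note: values are mean percent inhibition of GSK3B activity, from the GSK Published Kinase Inhibitor Set (PKIS) screening dataset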
Glycogen synthase kinase-3 beta (Homo sapiens), sequence (P49841 whole entry, looked up): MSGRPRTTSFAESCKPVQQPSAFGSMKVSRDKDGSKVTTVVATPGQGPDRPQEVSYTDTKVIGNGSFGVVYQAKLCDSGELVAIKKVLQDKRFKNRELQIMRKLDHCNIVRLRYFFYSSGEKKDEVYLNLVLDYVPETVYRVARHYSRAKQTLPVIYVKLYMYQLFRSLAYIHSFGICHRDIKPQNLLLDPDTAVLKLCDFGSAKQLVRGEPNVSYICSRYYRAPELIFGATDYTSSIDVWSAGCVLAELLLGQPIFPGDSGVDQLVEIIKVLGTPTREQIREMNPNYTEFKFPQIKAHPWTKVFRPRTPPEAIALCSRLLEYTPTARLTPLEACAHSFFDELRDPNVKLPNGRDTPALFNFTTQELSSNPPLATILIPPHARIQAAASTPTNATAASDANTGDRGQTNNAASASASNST

Cyclin-dependent kinase 4 (Homo sapiens), sequence (P11802 whole entry): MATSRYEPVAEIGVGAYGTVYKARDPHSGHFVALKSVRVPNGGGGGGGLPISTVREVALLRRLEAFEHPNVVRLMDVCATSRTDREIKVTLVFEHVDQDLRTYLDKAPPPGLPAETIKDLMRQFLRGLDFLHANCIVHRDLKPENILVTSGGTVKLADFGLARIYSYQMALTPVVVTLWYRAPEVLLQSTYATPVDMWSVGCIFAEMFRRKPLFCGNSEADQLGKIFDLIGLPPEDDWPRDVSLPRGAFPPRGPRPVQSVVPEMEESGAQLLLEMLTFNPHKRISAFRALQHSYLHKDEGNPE
CDK3/Cyclin E (Homo sapiens), sequence (P24864 whole entry, looked up): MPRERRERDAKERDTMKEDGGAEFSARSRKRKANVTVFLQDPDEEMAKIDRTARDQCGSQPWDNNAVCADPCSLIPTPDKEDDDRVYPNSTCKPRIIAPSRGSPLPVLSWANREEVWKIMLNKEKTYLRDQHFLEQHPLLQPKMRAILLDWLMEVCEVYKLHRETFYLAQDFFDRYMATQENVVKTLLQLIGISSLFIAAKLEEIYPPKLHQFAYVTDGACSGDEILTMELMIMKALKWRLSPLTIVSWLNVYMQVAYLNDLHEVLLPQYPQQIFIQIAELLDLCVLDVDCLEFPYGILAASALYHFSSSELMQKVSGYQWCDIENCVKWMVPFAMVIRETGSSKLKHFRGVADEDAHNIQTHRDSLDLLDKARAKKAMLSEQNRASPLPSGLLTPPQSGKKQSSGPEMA
CDK3/Cyclin E (Homo sapiens), sequence (Q00526 whole entry, looked up): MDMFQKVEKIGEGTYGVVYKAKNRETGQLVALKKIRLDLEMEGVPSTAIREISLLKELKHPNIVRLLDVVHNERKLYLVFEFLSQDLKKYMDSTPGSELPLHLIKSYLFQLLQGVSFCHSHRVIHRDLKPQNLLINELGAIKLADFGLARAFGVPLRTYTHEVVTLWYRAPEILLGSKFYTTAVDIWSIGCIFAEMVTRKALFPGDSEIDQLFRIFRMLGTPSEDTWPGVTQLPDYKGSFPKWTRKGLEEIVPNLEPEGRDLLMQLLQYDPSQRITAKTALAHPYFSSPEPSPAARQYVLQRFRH

SMILES | inhibition [1] [%] | inhibition [2] [%] | inhibition [3] [%] | inhibition [4] [%] | inhibition [5] [%] | inhibition [6] [%] | inhibition [7] [%] | inhibition [8] [%] | inhibition [9] [%] | inhibition [10] [%] | inhibition [11] [%] | inhibition [12] [%] | inhibition [13] [%] | inhibition [14] [%] | inhibition [15] [%] | inhibition [16] [%] | inhibition [17] [%] | inhibition [18] [%] | inhibition [19] [%] | inhibition [20] [%]
Cc1cc(-c2ccccn2)cc(C)c1/C=C/c1cncc(-c2nn[nH]n2)c1 | -2.71 | 6.05 | 8.73 | 3.27 | 5.72 | 1.94 | 5.55 | 0.95 | 1.77 | 0.5 | 0.95 | 2.5 | 1.98 | 2.58 | 4.24 | 3.69 | 4.85 | 5.73 | 12.5 | 5.72
NS(=O)(=O)c1cccc(Nc2cc(-c3ccc(F)cc3)n[nH]2)c1 | 36.7 | 1.88 | 10 | 5.52 | 31.4 | 10.5 | 52.5 | 1.65 | 1 | 1.43 | 2.68 | -0.01 | 4.42 | -1.06 | 2.79 | 1.93 | 4.01 | 3.57 | 7.78 | 2.84
Cc1ccc(C(=O)NC2CC2)cc1-c1ccc2[nH]ncc2c1 | 0.41 | -0.45 | 1.78 | 0.3 | 2.44 | -4.81 | -2.84 | -1 | 0.36 | -0.51 | 0.04 | -1.4 | 2.6 | 1.19 | 3.29 | -3.32 | -3.69 | -1.07 | 1.83 | -0.96
N#Cc1c(NC(=O)c2ccccc2F)sc2c1CCCC2 | -1.38 | -0.94 | 1.2 | 0.27 | 1.58 | -4.39 | -2.09 | -1.95 | -0.15 | -0.38 | -0.09 | -0.74 | 1.91 | 0.18 | 0.36 | -2 | -2.88 | -0.74 | 0.03 | -0.5
Cc1ccc2c(-c3ccnc(Nc4cccc(C(F)(F)F)c4)n3)c(-c3ccccc3)nn2n1 | -1.25 | 4.12 | 7.65 | 2.11 | 4.09 | -1.73 | 1.79 | -0.15 | 2.76 | 0.65 | 2.3 | 3.65 | 2.62 | 1.3 | 2.46 | 4.31 | 5.83 | 22.6 | 68.5 | 35.7
Oc1cccc(-c2nc(-c3ccccc3)[nH]c2-c2ccncc2)c1 | -2 | 2.45 | 5.74 | 0.71 | 3.06 | -1.44 | 6.21 | 1.81 | 4.52 | 1.66 | 2.52 | 2.29 | 8.77 | 1.25 | 7.99 | 2.63 | 5.4 | 5.29 | 14.8 | 5.61
FC(F)(F)c1ccc(-c2nn3ncccc3c2-c2ccnc(Nc3ccc4c(c3)OCCO4)n2)cc1 | 4.1 | 5.36 | 5.52 | 5.49 | 3.8 | 3.25 | 3.58 | 2.1 | 2.93 | 5.98 | 5.27 | 5.25 | 6.32 | 4.87 | 5.88 | -0.81 | 0.53 | 6.66 | 6.68 | 7.6
CCn1c(-c2nonc2N)nc2ccc(F)cc21 | -3.51 | 1.9 | 2.11 | 0.58 | 0.39 | 1.33 | 2.18 | 2.5 | 0.59 | 2.12 | 1.23 | 5.13 | 10.8 | -0.23 | 1.12 | 4.17 | 4.15 | 3.78 | 4.96 | 3
COc1cc(/C=N/Nc2ncnc3c2cnn3C(C)C)ccc1O | 27.6 | 3.37 | 18.7 | 10.4 | 46.2 | -4.82 | 9.96 | 3.4 | 23.2 | 5.21 | 31.6 | 1.4 | 8.18 | 0.35 | 7.69 | 1.46 | 5.67 | 6.47 | 37.4 | 4.9
NS(=O)(=O)c1ccc(Nc2cc(-c3cccc(O)c3)n[nH]2)cc1 | 28.8 | 3.25 | 9.51 | 5.69 | 31.5 | 2.31 | 21.3 | 3.77 | 2.54 | 1.95 | 2.62 | 3.45 | 7.37 | 0.5 | 2.4 | 3.82 | 4.65 | 2.99 | 6.38 | 2.02
CN(C)C(=O)O[C@@H]1CN[C@@H](C#Cc2cc3ncnc(Nc4ccc(OCc5cccc(F)c5)c(Cl)c4)c3s2)C1 | -1.66 | 2.09 | 1.46 | 0.54 | 1.24 | -6.37 | 0.91 | 0.95 | -0.08 | -0.16 | 0.69 | 0.28 | 2.08 | 0.23 | 1.08 | -0.19 | -0.32 | 1.34 | 8.31 | 1.37
ON=C1CCc2cc(-c3nc(C4CCNCC4)[nH]c3-c3ccncc3)ccc21 | 0.13 | 0.69 | 2.19 | 0.57 | 1.42 | -5.1 | -0.84 | 2.05 | -0.07 | -0.6 | 0.22 | -0.17 | 1.12 | 0.17 | -0.11 | -0.01 | 1.2 | 1.4 | 5.93 | 0.85
NS(=O)(=O)c1ccc(N/N=C2\C(=O)Nc3ccc(Cl)cc32)cc1 | 83.7 | 6.36 | 28 | 18 | 61 | 15.3 | 56.7 | 0.8 | 2.45 | 1.72 | 1.92 | 1.08 | 6.73 | 0.19 | 3.96 | 2.3 | 3.44 | 17.3 | 61.2 | 13.5
C[C@@H](Oc1cc(-n2cnc3ccc(OC[C@@H](O)CO)cc32)sc1C(N)=O)c1ccccc1Cl | 1.56 | -0.86 | 0.89 | 0.29 | 1.88 | -1.79 | -0.4 | 1.72 | 7.52 | 0.13 | 1.12 | 0.12 | 3.71 | 1.13 | 2.69 | -1.33 | 1.61 | 0.1 | 3.84 | 0.42
